Assay outcomes as filed in PubChem BioAssay.
SMARCA2 activ = SMARCA2 (BRM) function activators, primary screen, cell-based, luminescence, high throughput | 1% of 370,000 active | activation, % at 9.1 µM | MG213 cells, MMTV-luciferase reporter, dexamethasone, overnight; in the data active = activation above about 7.8%;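 also: 0% = vehicle wells and 100% = reference activator wells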
AF4-AF9 inh = inhibitors of AF4 peptide binding to AF9, primary screen, biochemical, AlphaScreen, biotin-AF4 peptide, FLAG-AF9, single point; inhibition, % at 10 µM; AID 651704, 2012; 0.47% of 350,000 active; Protein AF-9 (Homo sapiens), P42568;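 active = every replicate reaching a set inhibition limit, whatever the replicate mean, cut at about 25% in these data; inconclusive = mean inhibition reaches that limit but some replicates miss it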;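 also: 0% = plate neutral control median and 100% = total signal loss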
MITF TRPM1 HTS = activators of MITF-driven TRPM1 promoter reporter, primary screen, cell-based, SK-MEL-5, luciferase, single point. activation, % at 12.5 µM. 0.75% of 300,000 active. SK-MEL-5 TRPM1-promoter luciferase, 24 h; % of positive control, neutral wells = 0;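 active = mean activation of at least 80% with every replicate also reaching 80%; inconclusive = mean reaches 80% but some replicate falls short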;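 also: 0% = neutral control wells and 100% = parthenolide positive control wells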
Wnt act = Wnt/beta-catenin pathway activators, primary screen, cell-based, plate reader, single point; Wnt/beta-catenin reporter cell assay, activator; activation, % at 9.35 µM; 1.2% of 300,000 active; AID 743398, 2014; in the data active = activation above about 30%, passing the limit was not always enough; inconclusive = no clear call, values can overlap the other calls;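 also: 0% = neutral control wells and 100% = positive control wells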
esBAF inh = Bmi1 luciferase reporter increase in mESCs, primary screen, esBAF inhibitor project, mouse ES cells, Bmi1 luciferase knock-in, single point. 2% of 350,000 active. AID 602393, 2012. reporter increase, % at 12.5 µM. 24 h; 100% = twice the neutral-well signal; in the data active = activation above about 40%; inconclusive = no clear call, values can overlap the other calls;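 also: 0% = median of the plate's neutral control wells and 100% = double that signal; a rise in the Bmi1 reporter signal indicates esBAF inhibition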
FGF22 binding = binders of human FGF22 protein, primary screen, FGF22 synaptogenesis inhibitor project, biophysical, thermal shift, single point. activity (Tm shift, normalised), % at 9.99 µM. recombinant FGF22 thermal shift, SYPRO orange fluorescence; percent of sucrose octasulfate shift, DMSO zero. Fibroblast growth factor 22 (Homo sapiens), Q9HCT0. 1.5% of 340,000 active;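 active = mean Tm shift, scaled 0 neutral to 100 positive control, at about 1.3% or above, every replicate too, limit read from the data; inconclusive = no clear call, values can overlap the other calls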
Target sequence (Q9HCT0 whole entry, looked up): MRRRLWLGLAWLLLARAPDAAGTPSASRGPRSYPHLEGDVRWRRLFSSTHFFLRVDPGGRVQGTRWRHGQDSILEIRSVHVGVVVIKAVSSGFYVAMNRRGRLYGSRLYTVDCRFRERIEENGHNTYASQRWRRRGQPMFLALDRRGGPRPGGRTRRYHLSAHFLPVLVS
An asterisk follows results filed as active; ? = inconclusive; . = no result shown; ! = not active in a repeat. An excerpt weighted towards active compounds, which were near 4.3% of everything screened.

SMILES	SMARCA2 activ	AF4-AF9 inh	MITF TRPM1 HTS	Wnt act	esBAF inh	FGF22 binding
CCc1cc(C(=O)OC)c(NC(=O)CN2CCN(C(=O)c3ccco3)CC2)s1	0	0	-9	-1	5	0
O=C(Nc1cccc2nsnc12)c1cccs1	4	.	62	9	47*!	.
FC(F)(F)Oc1ccc(Cn2ccc3ccc(-c4ccc5ccn(Cc6ccc(OC(F)(F)F)cc6)c5c4)cc32)cc1	-2	.	.	.	.	.
C[C@@H](O)C#Cc1ccc([C@@H]2[C@@H](CO)N3CCCCN(CC4CCOCC4)C[C@@H]23)cc1	.	2	.	.	.	0
Nc1ccc2c(c1)C/C(=C/c1ccco1)C2=O	2	.	55	66*	.	.
CCOC(=O)c1c(C)[nH]c(C(=O)COC(=O)C2(C)CC2(Cl)Cl)c1C (stereo unspecified)	5	.	78	50*	76*	.
CCC(=O)Nc1ccc2c(c1)OC[C@H](C)N(Cc1cncnc1)C[C@@H](C)[C@H](OC)CN(C)C2=O	.	-1	.	.	3	1
CCN(CC)c1ccc(Nc2nc(-c3cccnc3)cs2)cc1	3	2	112*	29	60*	0
C[C@@H]1CN([C@H](C)CO)C(=O)c2cc(NC(=O)Cc3cn(C)c4ccccc34)ccc2O[C@@H]1CN(C)Cc1ccncc1	.	1	.	.	2	0
O=C(COC(=O)c1ccccc1)NCC1CCCO1 (stereo unspecified)	0	.	8	.	49*	.
O=C(Nc1ccccc1)N[C@@H]1CC[C@@H](CCNS(=O)(=O)c2ccccc2F)O[C@H]1CO	.	0	.	.	-3	0
Cc1nnc(NC(=O)c2ccc3ccccc3n2)s1	3	-1	49	13	43*	0
CCOC(=O)c1cnc2ccc(C)cc2c1Sc1ccccc1	4	.	35	-3	54*	.
N#C[C@@H]1[C@@H](c2ccc(C3=CCCCC3)cc2)[C@@H](CO)N1S(=O)(=O)c1ccccc1	.	4	.	.	-4	0
COc1cccc(C(=O)O/N=C(\N)c2ccc(C)cc2)c1	2	-3	59	29	43	0
Fc1cc(Br)ccc1NC(=S)NCCc1ccccc1	-1	0	58	-2	.	1.8*
CCCC(=O)Nc1ccc2c(c1)C(=O)N(C)C[C@@H](OC)[C@H](C)CN(C(=O)CN(C)C)[C@@H](C)CO2	.	-2	.	.	-2	0
Cc1[nH]nc(Nc2ccc(C(C)C)cc2)c1[N+](=O)[O-]	6	2	114*	1	93*	0
O=[N+]([O-])c1cc2c(cc1CN1CCN(c3ccccc3F)CC1)OCO2	-1	-2	.	-1	2	0
Cc1cnc(CN2CCc3c([nH]c4ccccc34)C2CC(C)C)[nH]1 (stereo unspecified)	-2	12	-17	-8	-2	43*
COc1ccc(NC(=O)Nc2ccc3[nH]ccc3c2)cc1	2	1	.	16	.	0
CSc1n[nH]c(-c2ccc(C(F)(F)F)cc2)n1	0	2	41	21	41*	0
O=C(Nc1ccc(N2CCCC2=O)cc1)c1cccc(F)c1	5	-55	58	27	.	0
O=C1CCN(Cc2ccccc2)CCN1CCOc1ccccc1	3	-1	85*	13	10	0
COc1ccc2c(C=O)cn(C)c2c1	5	0	6	-2	1	43*
Cc1nc2ccc(NC(=O)c3cncc(Br)c3)cc2s1	2	6	92*	18	6	0
Cc1ccc(C(=O)NC2CCCCN(C(C)C)C2=O)cc1 (stereo unspecified)	0	.	.	.	.	.
O=C(CCc1c[nH]c2ccccc12)Nc1ccc(Nc2ccncc2)cc1	0	.	.	-4	.	1
O=C([C@H]1[C@H](CO)[C@H]2Cn3c(ccc(C4=CCCC4)c3=O)[C@H]2N1CC1CC1)N1CCCCC1	.	-1	.	.	2	0
O=C(O)c1ccc(N/N=C/C2=Cc3ccccc3OC2)cc1	0	2	138*	41*	81*	0
